Shown are actives, neighbours in structure and some others; about 27% of the full set was active somewhere.
Cav3 T inh: human Cav3.2 channel inhibition, primary screen; O95180; Cav3.2-expressing cells, Fluo-4 calcium fluorescence FDSS; stronger effect = lower value; B-score at 10 µM; 4% of 100,000 active; AID 449739;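 active means single-dose well whose peak fluorescence ratio is a statistical outlier from its plate by either plate-standardised score or position-corrected B-score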
PTK2B oligo ant: antagonists of human Pyk2 oligomerization; Q293 cells, Pyk2 FERM NanoBiT luminescence; stronger effect = lower value; z-score (the deposit names both 25 µM and 10 µM); 0.83% of 99,000 active; AID 1347419;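 active means Z-score of -3 or lower, scaled per plate to the spread of control and sample wells; inactive means z-score above -3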;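 further: negative z-score means lost luminescence so less FERM oligomerization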
Target sequence (Q14289 whole entry, looked up): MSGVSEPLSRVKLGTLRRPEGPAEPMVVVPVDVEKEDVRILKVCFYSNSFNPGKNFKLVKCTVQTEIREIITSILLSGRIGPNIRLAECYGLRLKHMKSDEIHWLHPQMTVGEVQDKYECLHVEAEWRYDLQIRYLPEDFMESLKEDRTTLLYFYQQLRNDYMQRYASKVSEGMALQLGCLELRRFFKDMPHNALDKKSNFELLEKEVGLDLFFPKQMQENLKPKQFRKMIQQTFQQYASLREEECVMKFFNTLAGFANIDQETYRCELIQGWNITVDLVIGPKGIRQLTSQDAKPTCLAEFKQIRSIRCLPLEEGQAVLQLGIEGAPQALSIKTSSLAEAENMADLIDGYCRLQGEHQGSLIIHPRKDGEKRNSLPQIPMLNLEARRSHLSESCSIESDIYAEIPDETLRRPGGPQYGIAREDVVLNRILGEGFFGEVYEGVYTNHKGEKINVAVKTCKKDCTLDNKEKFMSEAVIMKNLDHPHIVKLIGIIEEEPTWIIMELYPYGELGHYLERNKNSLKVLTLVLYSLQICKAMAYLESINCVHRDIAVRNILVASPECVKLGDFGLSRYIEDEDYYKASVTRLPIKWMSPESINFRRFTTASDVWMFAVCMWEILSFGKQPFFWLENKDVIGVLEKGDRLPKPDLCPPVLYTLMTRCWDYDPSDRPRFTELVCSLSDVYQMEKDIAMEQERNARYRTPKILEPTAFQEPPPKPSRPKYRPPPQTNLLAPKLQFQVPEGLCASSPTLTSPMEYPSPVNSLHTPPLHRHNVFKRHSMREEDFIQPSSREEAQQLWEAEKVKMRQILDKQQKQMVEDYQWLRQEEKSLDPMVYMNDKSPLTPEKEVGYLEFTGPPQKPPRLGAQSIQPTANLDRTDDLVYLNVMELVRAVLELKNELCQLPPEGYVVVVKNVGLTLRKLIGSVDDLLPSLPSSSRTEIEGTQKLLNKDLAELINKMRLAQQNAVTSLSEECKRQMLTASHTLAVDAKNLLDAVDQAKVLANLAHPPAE
CYP2C19 activ: activators of human cytochrome P450 2C19 | P33261 | recombinant CYP2C19, luciferin-H EGE luminescence; stronger effect = higher value; 0 = fully inhibited enzyme, 1 = untreated enzyme | activation factor at 5 µM | 96,000 tested, under 10 active | AID 1025;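 active means activation factor of at least 2 at 5 µM in the primary screen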;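 further: 0 = wells with 2.5 mM tranylcypromine and 1 = vehicle-only wells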
CYP2C9 inhib: inhibitors of human CYP2C9; P11712; CYP2C9 Supersomes, luciferin-H conversion, luminescence; inhibition, % at 5 µM; 20% of 96,000 active; AID 777;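 active means blocking of liver enzyme CYP2C9 beyond about 50% at 5 µM, limit read from the data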
CYP2C19 inh: inhibitors of human CYP2C19; CYP2C19 Supersomes, luciferin-H EGE luminescence, 30 min; inhibition, % at 5 µM; 21% of 96,000 active; AID 778;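 active means CYP2C19 inhibition above a set limit at 5 µM in the primary screen, cut at about 50% in these data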;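 further: plate controls were negative control wells for no effect and 2.5 mM tranylcypromine positive control for full effect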
CYP2C9 act: increases human cytochrome P450 2C9 activity; 1.4% of 96,000 active; recombinant CYP2C9, luciferin-H conversion, luminescence; stronger effect = higher value; factor 1 = untreated enzyme, 0 = blocked; activation factor at 5 µM; P11712;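 active means activation factor of 2 or more for CYP2C9 at a 5 µM dose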;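 further: 0 = sulfaphenazole-blocked wells and 1 = vehicle-only wells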
Active calls of the source: *; · = not tested or not shown.

SMILES	Cav3 T inh	PTK2B oligo ant	CYP2C19 activ	CYP2C9 inhib	CYP2C19 inh	CYP2C9 act
N#CC1=C(N)S[C@@H](C(=O)c2ccc(F)cc2)[C@@H]1c1cccs1	-4.7*	-0.54	·	·	·	·
CCCCCCCOc1ccc(OC(=O)c2ccncc2)cc1	0.82	-0.45	0.9	23	10	0.8
O=C(CCc1c[nH]c2ccccc12)NCc1ccc2c(c1)OCO2	-1	0.63	0.1	19	92*	0.8
CN(C)CCCNS(=O)(=O)c1ccc(Oc2ncc(C(F)(F)F)cc2Cl)cc1	1.1	1.4	0.9	-3	9	1
COc1ccc(S(=O)(=O)NCCCN2CCOCC2)c2ccccc12	1	0.08	0	-86	97*	1.9
O=C(CSC1=NCCS1)Nc1ccc(S(=O)(=O)NC2CCCCC2)cc1	-2.1	0.34	0.8	56*	24	0.4
CC(NC(=O)COC(=O)Cc1ccsc1)C1CC2CCC1C2 (stereo unspecified)	·	1.7	0.1	36	92*	0.6
COc1cc(Cl)c(S(=O)(=O)N2CC(C)OC(C)C2)cc1Cl (stereo unspecified)	-0.74	-0.57	0.2	-71	84*	1.7
CCOC(=O)N1CCC(NC(=O)CCc2nc(-c3ccccc3F)no2)CC1	0.014	1.3	0.4	59*	60*	0.4
CNC(=O)CN(C)S(=O)(=O)c1ccc(F)cc1	0.58	0.74	0.9	21	7	0.8
Cc1ccc2c(CN3CCN(Cc4ccc5c(c4)OCO5)CC3)cc(=O)oc2c1C	-0.37	0.91	0.9	-7	14	1.1
COCCCNC(=O)C1CCCN(C(=O)Nc2ccc(OC)cc2)C1 (stereo unspecified)	-0.12	-0.34	1.1	8	-7	0.9
O=c1cc(CN2CCc3ccccc32)nc2sccn12	0.76	-0.59	0.4	67*	57*	0.3
Cc1ccc(Cl)cc1N1CCN(C(c2ccc(C#N)cc2)c2nnnn2C2CCCC2)CC1 (stereo unspecified)	-2.6	-1.1	0.7	56*	29	0.4
CCCOCCOC(=O)C1=C(C)NC(=O)NC1c1cc(Cl)c(O)c(OC)c1 (stereo unspecified)	0.48	-0.34	0.9	3	6	1
CCC(C(=O)c1ccccc1)N(C(=O)c1ccccc1Cl)N1C(=O)C2C3C=CC(C3)C2C1=O (stereo unspecified)	·	-1.1	0.5	5	48	1
COc1ccccc1N1CCN(C(=O)C2CCN(S(=O)(=O)c3ccc(F)cc3)CC2)CC1	0.88	0.51	1	5	0	0.9
O=C(Nc1nc(-c2cc(Cl)sc2Cl)cs1)c1cccs1	-2	-2.9	0.7	83*	33	0.2
CC1CCC2(CC1)N=C(N)Nc1nc3ccccc3n12 (stereo unspecified)	-0.29	-0.41	1	8	0	0.9
Cc1ccc2[nH]c(=O)c(CN(CC3CCCO3)S(=O)(=O)c3c(C)ccc4nsnc34)cc2c1 (stereo unspecified)	-1.9	-0.97	0.7	52*	29	0.5
COc1ccc(NC(=S)NNC(=O)OC(C)(C)C)cc1OC	0.079	0.31	0.9	-1	12	1
O=C(CSc1ncc(-c2ccc(F)cc2)[nH]1)Nc1cccc(O)c1	-1.7	-0.07	0.5	10	51*	0.9
COc1cc(C)ccc1NC(=O)c1ccc(S(=O)(=O)N2CCOCC2)cc1	-0.016	0.33	1.1	-189	-6	2.9*
Nc1nc2n(n1)C(c1c(F)cccc1Cl)CC(c1ccc(F)cc1)N2 (stereo unspecified)	1.3	·	·	·	·	·
Cc1ccnc(N2CCC(C(=O)Nc3cccc(C(F)(F)F)c3)CC2)n1	-1.6	-0.41	0.1	4	91*	1
SMILES	Cav3 T inh	PTK2B oligo ant	CYP2C19 activ	CYP2C9 inhib	CYP2C19 inh	CYP2C9 act
CC(=O)Nc1cc(NC(C)=O)cc(C(=O)NC(C)(C)C)c1	0.96	0.4	1	10	1	0.9
COC(=O)C(OC(=O)c1ccc(OC)cc1)C(=O)OC	-0.5	2.1	·	·	·	·
Cn1cccc1Cc1nnc(SCC(=O)Nc2ccc3c(c2)OCO3)n1-c1ccc(F)cc1	-8.5*	·	0.6	44	40	0.6
N#CCCn1cc(/C=N/O)c(-c2ccc(Cl)cc2)n1	0.74	-3.5*	0.6	-5	36	1
COc1ccc(Cl)c(S(=O)(=O)N2CCCC2)c1	·	0.57	0.2	-183	80*	2.8*
Cc1c(C(=O)N2CCCCC2)sc(NC(=O)C23CC4CC(CC(C4)C2)C3)c1C#N	-0.017	-0.19	·	·	·	·
O=C(COc1ccc(Br)cc1)N(Cc1ccccc1)c1ccccn1	·	-0.86	·	·	·	·
CCn1c(SCC(N)=O)nc2sc3c(c2c1=O)CCCC3	1.4	0.09	0.9	55*	14	0.4
Cc1nc(CCN2C(=O)c3ccccc3C2=O)n[nH]1	0.034	0.11	1	6	-1	0.9
Clc1ccc(/C=N/Nc2nc(Cl)nc3ccccc23)cc1	-1.4	-0.72	0.9	21	13	0.8
O=C(c1csc2c1CCCCC2)N1CCN(c2ncccn2)CC1	0.1	0.3	0.1	89*	88*	0.1
CSc1nnc2c3ccccc3n(CCc3ccccc3)c2n1	-1.2	-3.3*	0.4	9	61*	0.9
COC(=O)Nc1nnc(CCc2ccccc2)s1	0.48	-0.01	0.8	2	16	1
CCN(CCCNC(=O)C1CCN(S(=O)(=O)c2cnc[nH]2)CC1)c1cccc(C)c1	0.23	-0.72	0.2	88*	78*	0.1
CSc1ccc(/C=N\NC(=O)CNc2ccc(C)cc2)cc1	-0.11	0.08	0.6	30	39	0.7
COc1ccc(S(=O)(=O)NCCc2csc(C)n2)cc1C	0.62	-0.36	0.3	-24	74*	1.2
C=CCn1c(N)cc(=O)nc1SC(C)C(=O)Nc1cccc2ccccc12 (stereo unspecified)	0.48	0.5	·	·	·	·
COc1ccc(-c2nnn(CC(=O)NC3CCCc4ccccc43)n2)cc1OC (stereo unspecified)	-0.035	0.75	0.4	1	64*	1
CSc1nc2sc3c(c2c(=O)n1C)CCC(C)C3 (stereo unspecified)	-2.6	-0.44	1	17	5	0.8
CCOc1ccc(OCC)c(NC(=O)CSc2nc3c(c(=O)n(C)c(=O)n3C)n2C(C)C)c1	-0.34	-1.2	0.9	31	8	0.7

Compound activity deposited in PubChem BioAssay by several laboratories.
